We go through 20 compounds from PubChem BioAssay AID588492 (Sanford-Burnham Center for Chemical Genomics, 2011).

Screen size: about 360,000 compounds; about 2,300 (0.64%) were called active. What follows is part of a selection rich in actives, with near analogues and random picks from the rest. Unmarked numbers belong to inactive results.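 The calls were made as follows: active = compounds giving at least 50% protection of heart cells from peroxide-induced death in the single-dose screen, raw or plate-pattern-corrected value; inactive = the rest.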

The assay can be described thus: cardioprotection against H2O2-induced cell death, primary screen, uHTS, H9c2 cells, ATPLite luminescence (AID 588492).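 Also: 0% = DMSO wells with peroxide and 100% = DMSO wells without peroxide.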 The following applies: H9c2 cardiomyocytes, H2O2 injury protection, 2 h, at 20 µM, active compounds read high. In general terms: In ATP-based viability assays light output follows the ATP content of the culture.
For `CCCCCn1c(=O)c(C(=O)NCc2ccccn2)c(O)c2ccccc21`, the protection from H2O2 cell death is 53.7% (active).
Consider `NC(=O)Cn1cc(C(=O)c2ccccc2F)c2ccccc21`, for which the protection from H2O2 cell death is 8.7%.
As for `CCN1C(=O)C(=Cc2c(C)n(CC(=O)NCC3CCCO3)c3ccccc23)C(=O)N(CC)C1=S` (stereo not given), the protection from H2O2 cell death was -2.5%.
In the case of `CC1C(=O)OC2CCN3CC=C(COC(=O)C(C)(O)C1(C)O)C23` (stereo not given), the protection from H2O2 cell death is 1.6%.
Consider `COc1ccccc1N=Nc1c(O)[nH]c(=S)[nH]c1=O`, for which the protection from H2O2 cell death was -6.6%.
Next, `CCCCn1c(=O)c(C(=O)Nc2ccccc2Cl)c(O)c2ccccc21`: 28.7%; `C=CC12CN(C)[C@@H]3C4CO[C@H](C[C@H]41)[C@]1(C(=O)Nc4ccccc41)[C@@H]32` (stereo not given in full): 3.5%; `CCN1CCN(c2nc3c(c(=O)[nH]2)CCC3)CC1`: 63% (active).
Next, `CCN1CCN(C(=O)Cc2coc3cc(C)cc(C)c23)CC1`: 5.6%; `O=C1N=c2ccccc2=C/C1=C\c1c(O)[nH]c(=S)[nH]c1=O`: 51.8% (active).
Consider `Cc1ccc2c(c1)=C/C(=C\c1c(O)[nH]c(=O)[nH]c1=O)C(=O)N=2`, for which the protection from H2O2 cell death is 60.8% (active).
As for `COC(=O)C1=C(c2c(C)noc2C)C[C@@H]2CC[C@H]1N2C(=O)NCc1ccc2c(c1)OCO2`, the protection from H2O2 cell death is -2.4%.
Consider `Fc1ccc(C2N3CCCN23)cc1` (stereo not given), for which the protection from H2O2 cell death is 1.5%.
With `O=c1[nH]c(O)c(C=Nc2cc(F)cc(F)c2)c(=O)[nH]1`, the protection from H2O2 cell death was 6.4%.
The figure for `O=C(NC(c1ccc(Cl)cc1)P(=O)(Oc1ccccc1)Oc1ccccc1)OCc1ccccc1` (stereo not given) is 7.3%; for `O=C(CCNS(=O)(=O)c1ccccc1)Nc1ccc(Cl)cc1C(=O)c1ccccc1` it is -9.8%.
Turning to `Nc1ccc([N+](=O)[O-])cc1`, the protection from H2O2 cell death is -1.6%.
Regarding `Cc1cccc(OP(=O)(Oc2cccc(C)c2)OC(c2ccccc2)C(F)(F)F)c1` (stereo not given), the protection from H2O2 cell death is -8.9%.
Next, `CCn1cc(CN2CCCC(C(=O)c3cccc(C(F)(F)F)c3)C2)cn1` (stereo not given): -6.7%.
For the compound `CCCCCn1c(=O)c(C(=O)NCc2ccccc2)c(O)c2ccccc21`, the protection from H2O2 cell death was 46.9%.
